In PubChem BioAssay AID624287 (National Center for Advancing Translational Sciences (NCATS), 2012):
The campaign covered roughly 340,000 compounds. About 420 (0.12%) were called active. Roughly 10% stayed inconclusive and do not appear here. The full list was thinned out, with actives kept by preference. Unmarked numbers belong to inactive results. Calls come from the whole dose curve; as a rule, active = well fitted activation curve with a large enough effect; inconclusive = small, poorly fitted or top-dose-only effect, or another doubt; inactive = no such curve, though single readings can be large or run the other way; cell line not stated here.

Assay: qHTS for Agonist of gsp, the Etiologic Mutation Responsible for Fibrous Dysplasia/McCune-Albright Syndrome: qHTS; note: nearly all actives have a fitted effect of over 60% in size;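 for activation (cAMP increase): phosphodiesterase inhibitor Ro 20-1724 added with compounds to block cAMP breakdown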
Conditions: gsp mutant cells, cAMP HTRF, 30 min; series mostly up to 76.9 µM; activation (cAMP increase): at the top concentration
Source text: McCune-Albright syndrome (MAS) is a rare disease caused by somatic mutations in Gsgsp), a widely expressed protein central in signal transduction from G-coupled protein receptors (GPCRs). The disease symptoms are diverse, owing to the fact that the patients are mosaics with varying degrees of tissue involvement. Greater than 90% of the mutations in Gs in MAS occur at the R201 position and are equally divided between R201H and R201C. The R201 residue is central in the intrinsic GTPase activity of Gs and the H and C mutations lead to loss of, or impairment of, the GTPase activity. The intrinsic GTPase activity is necessary to terminate the interaction between Gs and adenylate cyclase, and to terminate the cAMP-mediated signaling of the given GPCR pathway. Thus, these activating mutations lead to ligand-independent activation of GPCR pathways. The tissue phenotype is determined by the role of Gs in the function of a given cell, and excess Gs/cAMP signaling in that cell. For example, pituitary somatotrophs overproduce growth hormone in a growth hormone releasing hormone-independent fashion, and gigantism/acromegaly ensues. Skeletal stem cells in the bone marrow behave as if they are under constant parathyroid hormone stimulation and fail to differentiate into osteoblasts and osteocytes, and proliferate as immature osteogenic cells and lead to the marrow fibrosis of fibrous dysplasia of bone. The goal of this project is to identify molecules with stimulatory activity at gsp mutations that will not only allow for in-depth study of the underlying molecular and cellular pathophysiology, but also serve as compounds from which drugs to treat FD/MAS can be developed NIH Chemical Genomics Center [NCGC] NIH Molecular Libraries Probe Centers Network [MLPCN] MLPCN Grant: IRP-FT-DE-2011-01 Assay Submitter (PI): Michael Collins, NIDCR
1.#Seed 2000 cells/well in 6 ul DMEM 10% FBS, 1% Pen/Strep, 0.5 mg/ml G418 2.#Incubate 16-24 hr at 37C, 5% CO2, 95% humidity 3.#Aspirate leaving 1 ul residual volume 4.#Dispense 5 ul/well DPBS + 1 mM CaCl2, 0.5 mM MgCl2, 0.05% BSA, 0.005% Tween 20 5.#Aspirate leaving 2 ul residual volume 6.#Dispense 23 nl/well compounds in DMSO 7.#Dispense 1 ul/well 300 uM Ro-20174 in DMEM 10% FBS 8.#Incubate 30 min at 37C, 5% CO2, 95% humidity 9.#Dispense 1.5 ul/well HTRF reagent: cAMP-d2 in lysis buffer 10.#Dispense 1.5 ul/well HTRF reagent: anti-cAMP antibody-K in lysis buffer 11.#Incubate 30 min at room temperature 12.#Detect HTRF signal using EnVision plate reader
Potency is the fitted concentration of half-maximal effect.

Compound	activation (cAMP increase)	Potency
CNc1nc(-c2ccccc2)cc(-c2ccccc2)n1	-29%	–
O=C(COC(=O)CCc1c[nH]c2ccccc12)Nc1cccc(Cl)c1	-5.04%	–
CCOC(=O)C=Cc1ccc(C(=O)OCC)[nH]1	-46.9%	–
CC1=C(C(=O)N(C)C)CC(CC(=O)NCCN2CCOCC2)C(=O)N1Cc1ccccc1 (stereo unspecified)	-32.8%	–
CC(=O)Nc1ccc2c3c(ccc([N+](=O)[O-])c13)CC2	32.7%	–
CSc1ncnc2c1ncn2CCCNCC1CCCCC1	-41.1%	–
COc1ccc2c(c1)CCCO[C@]21O[C@H](CCO)C[C@H](O)[C@H]1O	-64.1%	–
Cc1cc(Cl)ccc1C(=O)C1CCCN(C(=O)c2ccc3c(c2)OCO3)C1 (stereo unspecified)	0.924%	–
Cc1ccc(C(=O)N[C@H](C(=O)N2CCN(c3ncccn3)CC2)C(C)C)cc1	-12.3%	–
CC1C(C)N(C(=O)CCl)c2ccccc2N1C(=O)CCl (stereo unspecified)	-0.561% [at 15.4 µM]	–
Cn1c(=O)c2c(SCC(=O)NCC3CCCO3)nc(CC(C)(C)C)nc2n(C)c1=O (stereo unspecified)	–	14.1 µM (active)
COc1ccc(CN2C(=O)C(CC(=O)NCCN3CCOCC3)CC(C(=O)N(C(C)C)C(C)C)=C2C)cc1 (stereo unspecified)	15.2%	–
O=C(O)Cc1sc(-c2ccccc2)nc1-c1cccs1	–	12.6 µM (active)
Cc1cc(C)c2c(=O)n3c(nc2c1)C(CC(C)C)NC(=O)c1cc2ccccc2cc1-3 (stereo unspecified)	4.39%	–
CCOc1ncccc1C(=O)Nc1ccc2c(c1)OCCO2	13.9%	–
O=C(NCCS(=O)(=O)N1CCN(c2ccccc2)CC1)c1cc(=O)c2ccccc2o1	-23.3%	–
NC(CSC(c1ccccc1)(c1ccccc1)c1ccc(-c2ccccc2)cc1)C(=O)O (stereo unspecified)	-9.82%	–
CCOc1cc(/C=N/NC(=O)c2c(C)nc3ccc(Cl)cn23)ccc1O	-9.2%	–
CCCc1c(C)nc2scc(-c3ccc(Cl)cc3)n2c1=O	4.2%	–
Cc1cc(C)nc(N/N=C/c2ccc([N+](=O)[O-])o2)n1	45%	–
Cc1ccc(C(=O)N2CCCc3ccccc32)c(Cl)c1	5.11%	–
C[C@@H]1CN([C@@H](C)CO)C(=O)c2cc(NS(C)(=O)=O)ccc2O[C@@H](C)CCCCO[C@H]1CN(C)C(=O)Nc1ccc2c(c1)OCO2	-24.6%	–
O=C(COC(=O)/C=C/c1ccc(Cl)cc1)NC1CCS(=O)(=O)C1 (stereo unspecified)	7.94%	–
CC(C)NC(=O)Nc1ccc2c(c1)C(=O)N([C@H](C)CO)C[C@H](C)[C@@H](CN(C)Cc1ccc(C(F)(F)F)cc1)OCCCC[C@@H](C)O2	-39.1%	–

Compound	activation (cAMP increase)	Potency
O=C(COC(=O)c1cncc(Br)c1)Nc1ccc(S(=O)(=O)N2CCOCC2)cc1	-52.8%	–
CC1(c2cccc(N)c2)OCCO1	6.78%	–
CC1=C(C(=O)N2CCOCC2)CC(CC(=O)NCCN2CCOCC2)C(=O)N1CCC1=CCCCC1 (stereo unspecified)	-40.6%	–
CCOC(=O)C(=Cc1ccccc1)C(=O)c1ccccc1	-32.4%	–
O=C(OCc1ccccc1)N1CCC2CC1c1cc(N3CCN(S(=O)(=O)c4cc(Cl)cc(Cl)c4)CC3)ccc12 (stereo unspecified)	-22.3%	–
CCOc1ccc(S(=O)(=O)NCCC(=O)NNC(=O)c2ccc(F)cc2)cc1	6.08%	–
COc1cc2nnn(-c3ccncc3)c2cc1OC	-62.2%	–
Cc1ccc2cccc([N+](=O)[O-])c2n1	-22.1%	–
CCN(CC)C(=O)C(C)N1c2cccc3cccc(c23)S1(=O)=O (stereo unspecified)	1.11%	–
CCc1ccc(S(=O)(=O)N/N=C\c2ccc([N+](=O)[O-])o2)cc1	-10.5%	–
CCN1C(=O)[C@H]2[C@@H](c3ccccc3)N[C@]3(CCCN(Cc4ccc(C)cc4)C3=O)[C@H]2C1=O	5.38%	–
C[C@@H]1CN([C@@H](C)CO)C(=O)c2cc(Br)cnc2O[C@H]1CN(C)Cc1ccc(-c2ccccc2)cc1	-22.2%	–
CC1CCCC(C)N1C(=O)COC(=O)c1ccccc1C(=O)c1ccccc1 (stereo unspecified)	-62.2%	–
Cc1ccc(-c2ccc(CN3C(C)C(=O)N(Cc4cn(CCC5OCCCO5)nn4)CCS3(=O)=O)cc2)cc1 (stereo unspecified)	-4.97%	–
Cc1ccc(C(=O)NC(C)C(c2cccs2)N2CCOCC2)cc1C (stereo unspecified)	-240%	–
CN(C)C(CNC(=O)c1cc(Br)c(Br)s1)c1ccco1 (stereo unspecified)	-58.5%	–
CCOC(=O)c1cc(-c2sc(NC(=O)c3ccccc3)nc2C)n(CCO)n1	-34%	–
Cc1ccc(S(=O)(=O)N(CCc2ccccc2)c2ccc3c(c2)C2CC3CCN2C(=O)OCc2ccccc2)cc1 (stereo unspecified)	-3.98%	–
CCCc1nc(SCC(=O)N2CCCC2)c2c(=O)n(C)c(=O)n(C)c2n1	26%	–
CC(=O)Nc1ccc(C=Cc2ccc([N+](=O)[O-])cc2)cc1	-3.38%	–
Cc1cnc(NC(=O)Cn2cnc3c2c(=O)n(C)c(=O)n3C)s1	0.329% [at 15.4 µM]	–
O=C(OCC(=O)N1CCCCCC1)c1cccc(Cl)c1Cl	7.89%	–
COC(=O)c1ccccc1N=NNc1ccc([N+](=O)[O-])cc1	-6.79%	–
C[C@H]1NS(=O)(=O)c2cc(Cl)ccc2O[C@@H]1c1ccccc1	-56.1%	–

Compound	activation (cAMP increase)	Potency
C=CCn1c2ccccc2c2nnc(SC(CC)C(=O)Nc3nc(C)c(C(=O)OCC)s3)nc21 (stereo unspecified)	-52.6%	–
CC(Sc1ccc(S(=O)(=O)N2CCN(C)CC2)cn1)C(=O)NC1CCCC(C)C1C (stereo unspecified)	-21.5%	–
O=C1[C@H]2[C@@H](c3ccc(C(F)(F)F)cc3)N[C@]3(CCCN(Cc4ccc(Cl)cc4)C3=O)[C@H]2C(=O)N1Cc1ccccc1	1.18%	–
O=C(Nc1ccc(S(=O)(=O)Nc2ncccn2)cc1)c1cncc(Br)c1	-25.9%	–
Cn1c(=O)c2cn(-c3cccc4ccccc34)cc2n(C)c1=O	-9.96% [at 15.4 µM]	–
COCCCn1c(C(=O)NC2CCCCC2)cc2c(=O)n3cccc(C)c3nc21	27.2%	–
Cc1ccc(NC(=O)Cn2sc3ccccc3c2=O)cc1	3.51%	–
C=CCn1nc(C(=O)OCC)cc1-c1sc(NC(=O)c2ccccc2)nc1C	-3.53%	–
COc1ccc(-c2ccc(CN3C(C(C)C)C(=O)N(Cc4cn(CC5CCCCC5)nn4)CCS3(=O)=O)cc2)cn1 (stereo unspecified)	4.31%	–
COc1ccc(Cl)cc1NC(=O)CN(C)C(=O)c1cn(-c2ccccc2)nc1-c1cccs1	4.43%	–
COC(=O)C[C@H]1C[C@@H]2c3cc(N(C)C)ccc3O[C@@H]2[C@H](CO)O1	-18.9%	–
Cc1ccc(-c2ccc(C3=CC(=O)CC(C)(C)C3=O)cc2)cc1	-42%	–
C[C@H]1Cn2cnc(C(=O)N[C@@H](Cc3c[nH]c4ccccc34)C(=O)OC(C)(C)C)c2C(=O)N1	-4.83%	–
CC1(C)CC(=O)C=C(c2ccc(COC(=O)c3cc(F)cc(F)c3)cc2)C1=O	-119%	–
O=C1OCCC1=COCCCCOC=C1CCOC1=O	-17.1%	–
COc1ccc(NC(=O)CCCOc2ccc(C(C)=O)cc2)cc1S(=O)(=O)N1CCCCC1	-9.18%	–
O=C(O)c1ccccc1NC(=O)c1ccccc1-c1ccccc1C(=O)O	-12.9%	–
CC1C(=O)N(Cc2cn(CC3CCCCC3)nn2)CCS(=O)(=O)N1Cc1ccc(-c2cccc(N(C)C)c2)cc1 (stereo unspecified)	-37.2%	–
Cc1ccccc1-c1ccc2c(c1)O[C@@H](CN(C)Cc1ccc(C(=O)O)cc1)[C@@H](C)CN([C@H](C)CO)S2(=O)=O	9.04%	–
CCCCN(C(C)=O)c1ccc2c(c1)C1CC2CCN1Cc1ccccc1 (stereo unspecified)	12.9%	–
CCn1c(SCC(=O)NCC2CCCO2)nc2ccccc21 (stereo unspecified)	11%	–
CSc1ncnc2c1ncn2CCCNCC(C)c1ccccc1 (stereo unspecified)	-17.8%	–
c1ccc(Cn2nnc3c(NCC4CC4)ncnc32)cc1	2.75%	–
O=C(NN=Cc1ccc2c(c1)CCC2)c1ccccc1O	5.61%	–

Compound	activation (cAMP increase)	Potency
COc1ccc(-c2c3c(=O)n(C)c(=O)n(C)c3cn2NC(C)=O)cc1	3.24%	–
Cc1ccc(NC(=O)COC(=O)CN2CCSC2=O)cc1F	-20.3%	–
COc1ccc(-c2cnc3c(c2)C(=O)N([C@H](C)CO)C[C@@H](C)[C@H](CN(C)Cc2ccccc2)O3)cc1	5.7%	–
Cc1cccn2c(=O)c3cc(C#N)c(=O)n(CCCN4CCOCC4)c3nc12	–	20 µM (active)
O=NN(CCCl)C(=O)NCCc1cccc[n+]1[O-]	-40.6%	–
CC(=O)Nn1cc2c(=O)n(C)c(=O)n(C)c2c1	–	7.94 µM (active)
O=C(NCc1ccccc1)C1CNCC(C(=O)NCc2ccccc2)C1 (stereo unspecified)	4.24%	–
CS(=O)(=O)c1sc2nc(-c3ccccc3)cc(-c3ccccc3)c2c1N	–	7.08 µM (active)
CCCCCCN1C[C@H](O)[C@@H](n2cc(C3CC3)nn2)C[C@@H]1c1ccc(Cl)cc1	-33.6%	–
CC(C)CCOc1ccc(C(=O)Nc2cc(S(=O)(=O)N3CCOCC3)ccc2N2CCOCC2)cc1	-108%	–
COc1cc2ccc(C(C)=O)c(O)c2cc1OC	15.1%	–
COC(=O)c1ccccc1NC(=S)NC(=O)c1ccccc1F	3.68%	–
CC(OC(=O)c1cccnc1Cl)C(=O)NC1CCCCC1 (stereo unspecified)	-7.18%	–
N#CCCC(C#N)(c1cccnc1)N1CCOCC1 (stereo unspecified)	5.47%	–
Cc1cccc(C(=O)NC2CCN(CC(=O)Nc3cccc(Cl)c3)CC2)c1	-42.7%	–
COc1ccc(/C=C2\SC(=S)N(CCC(=O)N3CCOCC3)C2=O)cc1OC	-44.9%	–
CN(C(=O)COC(=O)Cn1cnc2c1c(=O)n(C)c(=O)n2C)C1(C#N)CCCCC1	–	28.2 µM (active)
CCN(CC)C(=O)C1=C(C)N(Cc2ccc(OC)cc2)C(=O)C(CC(=O)NCCCCc2ccccc2)C1 (stereo unspecified)	-64.5%	–
CCCc1ccc(S(=O)(=O)N2CCN(C(=O)c3cc(C)on3)CC2)cc1	1.12%	–
Cn1c(CCN2CCN(c3ccccn3)CC2)nc2cc(NS(=O)(=O)c3ccc(F)cc3)ccc21	-10.2%	–
COc1ccc(S(=O)(=O)N2CCN(CC(=O)N3CCNC3=O)CC2)cc1OC	-61.6%	–
CC1CC(NC(=S)N(C)C)CC(C)(C)C1 (stereo unspecified)	-1.96%	–
CC1(C)NC(=O)N(CC(=O)Nc2ccc(-c3ccccc3)cc2)C1=O	-25.4%	–
Cc1cccn2c(=O)c3cc(C#N)c(=NC(=O)c4cccnc4)n(CC4CCCO4)c3nc12 (stereo unspecified)	26.8%	–
